Source: PubChem BioAssay
Compounds with a hit are over-represented: about 11% of the library has one in this group of screens.
Pf growth 96h = inhibits malaria parasite growth, 96 h; P. falciparum luciferase reporter growth, 96 h; Potency, µM (highest dose often 28.7 µM), for the others: at the top dose activity change, negative = inhibition, actives largely listed as inhibitors; hit rate 6.9% among 320,000; AID 504834; note: % is set by controls: 0 for no effect and ±100 for the full control effect
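Luminescence readout: decreased luciferase signal marks inhibited growth of reporter-expressing P. falciparum in infected red cells (2% hematocrit, 0.05% parasitemia final), exposed to compound two generations (96 h, 37 C, 5% CO2).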
Pf growth 48h = P. falciparum growth inhibition at 48 hours (one generation) | P. falciparum luciferase growth in erythrocytes, 48 h | Potency, µM (doses to about 28.7 µM), inactives show at the top dose activity change, negative = inhibition, most hits filed as inhibitors | hit rate 5.9% among 310,000 | AID 504832; note: % is set by controls: 0 for no effect and ±100 for the full control effect
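Luciferase-expressing P. falciparum in infected erythrocytes (2% hematocrit, 0.1% parasitemia final) in RPMI 1640/0.5% Albumax were exposed to compound for 48 hours at 37 C, 5% CO2; growth read as luminescence.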
Sm TGR block = blocks Schistosoma mansoni thioredoxin glutathione reductase; Q962Y6; purified TGR, DTNB reduction, TNB absorbance 405 nm; Potency, µM (top dose mostly 114 µM), inactives show top-dose activity change, negative = inhibition, usual class: inhibitors; hit rate 3% among 360,000; AID 485364; note: % is set by controls: 0 for no effect and ±100 for the full control effect; nearly all actives have a fitted effect of over 60% in size
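Kinetic colorimetric format: TGR-catalysed, NADPH-driven DTNB reduction monitored via TNB absorbance. Enzyme dispensed at 20 nM; compound exposure 15 min at room temperature before reaction start.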
AMA1 RON2 block = disrupts binding of P. falciparum AMA1 to RON2; Potency, µM (series often up to 58.2 µM), inactives show top-dose activity change, negative = inhibition, actives largely listed as inhibitors; hit rate 0.2% among 360,000; AlphaScreen AMA1-biotinylated RON2 peptide binding; AID 720542;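 note: 0% = vehicle wells and -100% = peptide control; nearly all actives have a fitted effect of over 45% in size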
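AMA1 (3D7) with his tag at 25 nM final met compounds first, then biotinylated RON2 peptide at 25 nM; detection used donor plus acceptor beads, 10 µg/mL apiece, read by AlphaScreen after 30 min at room temperature.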
NS1 inh = influenza NS1 inhibition; Potency, µM (titrated, usually from 46.1 µM), inactives show at the highest dose activity, positive = more growth; hit rate 0.4% among 270,000; calls by dose curve; note: actives are rising curves; nearly all actives have a fitted effect of over 50% in size
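In this qHTS, NS1 from influenza A is expressed in budding yeast, where it slows growth. Cells are switched from glucose to 2% galactose medium (pH 6.0, -URA), treated with compound, and growth recovery is read at OD600.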
Active calls of the source: *; [ ] = another dose, or the depositor's remark. Unless noted, calls come from the whole dose curve; as a rule, active = well fitted curve in the direction sought with a large enough effect; inconclusive = small, poorly fitted or top-dose-only effect, or another doubt; inactive = no such curve, though single readings can be large; an effect the other way counts as inactive or inconclusive. Potency is the fitted concentration of half-maximal effect.

COc1ccc(S(=O)(=O)NCc2cccn2Cc2cccc(C)c2)cc1OC was read as Sm TGR block -1%.
`O=C1C(Cl)=C(NCC2CCCO2)C(=O)N1c1ccccc1` (stereo not given) gave Pf growth 48h 31%, Sm TGR block 50µM*, AMA1 RON2 block 12% and NS1 inh -5%.
For COc1ccc(C(CNC(=O)C(CCSC)NC(=O)c2ccccc2Cl)N2CCCC2)cc1 (stereo not given) the results were Pf growth 96h inconclusive, Pf growth 48h inconclusive, Sm TGR block -1% and AMA1 RON2 block -11%.
`COc1ccc(S(N)(=O)=O)cc1C(=O)OCC(=O)NC(C)(C#N)C1CC1` (stereo not given) gave Pf growth 96h 2%, Pf growth 48h -7%, Sm TGR block -2% and AMA1 RON2 block -13%.
`O=C(CSCc1ccc(F)cc1)Nc1ccc(F)cc1` gave Pf growth 96h 6.6µM*, Pf growth 48h 1%, Sm TGR block 5%, AMA1 RON2 block 1% and NS1 inh -9%.
For O=C(NC1CCCCC1)C(c1ccc2ncccc2c1)N(Cc1cccs1)C(=O)c1cccs1 (stereo not given) the results were Pf growth 96h inconclusive, Pf growth 48h 12µM*, Sm TGR block -6%, AMA1 RON2 block 4% and NS1 inh -34%.
Screening c1ccc2c(c1)NCC1CCCN21 (stereo not given) returned Pf growth 96h 23%, Pf growth 48h inconclusive, Sm TGR block 32µM*, AMA1 RON2 block -27% and NS1 inh -3%.
For COc1ccc(S(=O)(=O)N2CCN(c3nc(-c4cccnc4)nc4ccccc34)CC2)cc1 the results were Pf growth 96h 2.1µM*, Pf growth 48h 2.9µM*, Sm TGR block -9% and AMA1 RON2 block -9%.
Cc1ccccc1OCC(=O)Nc1ccc2c(c1)OCCO2 was read as Pf growth 96h 150%, Pf growth 48h 84%, Sm TGR block 9%, AMA1 RON2 block 9% and NS1 inh -6%.
For CC1CCN(C(=O)CCn2c(=O)oc3ccc(Cl)cc32)CC1 the results were AMA1 RON2 block 7%.
`OC(Cn1nnc2ccccc21)Cn1c(C(F)(F)F)nc2ccccc21` (stereo not given) gave Pf growth 96h inconclusive, Pf growth 48h 27%, Sm TGR block 8%, AMA1 RON2 block 3% and NS1 inh 3%.
Screening CCOC(=O)c1cc(-c2ccccc2)n(CCC(=O)N2CCN(c3ccccc3OC)CC2)c1C returned Pf growth 96h inconclusive, Pf growth 48h 9.3µM*, Sm TGR block -2%, AMA1 RON2 block -27% and NS1 inh -12%.
CC(=O)NC(c1ccccc1)c1cc(Cl)c2cccnc2c1O (stereo not given) was read as Pf growth 96h inconclusive, Pf growth 48h 0.83µM*, Sm TGR block -23%, AMA1 RON2 block 0% and NS1 inh -125%.
Screening COc1ccccc1-c1cc(=O)c2c(O)ccc([N+](=O)[O-])c2o1 returned Pf growth 96h 10µM*, Pf growth 48h 12µM*, Sm TGR block inconclusive, AMA1 RON2 block 59% and NS1 inh 6%.
COc1cccc(COC(=O)C2CCN(C(=O)c3ccc(F)cc3)CC2)c1OC was read as Pf growth 96h -1%, Pf growth 48h inconclusive, Sm TGR block 0% and AMA1 RON2 block 7%.
For Cn1nnnc1SCC1=C(C(=O)O)N2C(=O)[C@@H](NC(=O)[C@H](O)c3ccccc3)[C@H]2SC1 the results were Pf growth 96h 37%, Pf growth 48h 15%, Sm TGR block -16%, AMA1 RON2 block 32% and NS1 inh 7%.
`Cc1nn(-c2ccccc2)c2nc(-c3ccncc3)cc(C(=O)NCc3ccco3)c12` gave Pf growth 96h 10µM*, Pf growth 48h 3.7µM*, Sm TGR block 45µM*, AMA1 RON2 block 6% and NS1 inh 7%.
For c1ccc2c(c1)c1ccccc1n2Cn1c2ccccc2c2ccccc21 the results were NS1 inh 6%.
For COc1ccccc1N(C(=O)c1snc(C(N)=O)c1N)C(C(=O)NC1CCCC1)c1ccc(N(C)C)cc1 (stereo not given) the results were Pf growth 96h 5%, Pf growth 48h 13µM*, Sm TGR block 1%, AMA1 RON2 block -21% and NS1 inh 10%.
COc1ccccc1N1C(=O)NC(=O)/C(=C\c2cnn(-c3ccccc3)c2)C1=O was read as Pf growth 96h -22%, Pf growth 48h 17%[5.75 µM], Sm TGR block 5% and AMA1 RON2 block 0%.
Screening O=C(CSc1nc2ccsc2c(=O)n1Cc1ccccc1)NCc1ccco1 returned Pf growth 48h inconclusive, Sm TGR block -24%, AMA1 RON2 block -1% and NS1 inh 8%.
